Measurements reported in PubChem BioAssay AID1477 (National Center for Advancing Translational Sciences (NCATS), 2009).
Hit rate of the full screen: of about 230,000 compounds, fewer than 10 were called active. Inconclusive results (about 3%) are left out. Calls follow the shape of the dose curve; as a rule, active = well fitted curve in the direction sought with a large enough effect; inconclusive = small, poorly fitted or top-dose-only effect, or effect the other way, or another doubt; inactive = no such curve, though single readings can be large or run the other way. These entries were drawn from the full list. Bridge positions count the residues as written; N and C are the ends. Peptide text beside a SMILES is read from it.

Target: Runt-related transcription factor 1 (Homo sapiens) + Core-binding factor subunit beta (Homo sapiens) (UniProt Q01196+Q13951)
Assay: qHTS Assay for Compounds Blocking the Interaction Between CBF-beta and RUNX1 for the Treatment of Acute Myeloid Leukemia; also: % of control where 0% means no effect
Conditions: AlphaScreen CBFb-His/RUNX1-biotin binding, biochemical; series mostly up to 59.8 µM; activity, negative = inhibition: at the top concentration
Text: NIH Chemical Genomics Center [NCGC]
NIH Molecular Libraries Probe Production centers Network [MLPCN]
Assay Submitter (PI): Paul Liu
Core Binding Factor (CBF) abnormalities are associated with 20-25% of all acute myeloid leukemias (AML), of which 5-10% are further sub classified as acute myelomonocytic leukemia with eosinophilia, also known as M4Eo in the FAB classification scheme. This subtype of leukemia is usually associated with chromosome 16 inversion (p13:q22). Chromosome 16 inversion results in formation of the fusion oncogene CBFB-MYH11, which encodes the fusion protein CBF-beta-SMMHC.
It has been hypothesized that the interference of CBF-beta and RUNX1 binding could have therapeutic implications for patients with CBF mediated leukemias. We developed a CBF-beta and RUNX1 binding assay in AlphaScreenTM format and optimized it for high throughput screening to search for inhibitors. The goal of this project is to screen MLPCN's compound collection (MLSMR) for identifying the inhibitors of the interaction between CBF-beta and RUNX1 proteins as research probes. If these probes work well in the animal models, the ultimate goal of this project is to development a new drug treatment for this disease.
This assay can not be used to assess how apparent inhibitors interfere with protein binding, and whether inhibitors specifically bind to either protein. Disruption of this protein-protein interaction, through any mechanism, is the intended target activity.
NCGC Assay Protocol Summary:
Step, Parameter, Description
(1) Reagent, 3 uL CBFb-His/RUNX1-biotin mix incubated together for 20 minutes at room temperature (30 nM each)
(2) Compound or control, 23 nL compound stock solution
(3) Incubation, 15 minutes at Room temperature
(4) Reagent, 1 uL 50 ng each of beads (Nickel beads and streptavidin beads)
(5) Incubation, 90 minutes at Room temperature
(6) Detection, Excitation=365 nm Emission=440 nm, Envision reader in AlphaScreenTM mode
Keywords: MLSMR, MLPCN, NIH Roadmap, qHTS, NCGC, Core binding factor, CBF, CBF-beta, Acute myeloid leukemia

Sequence of Runt-related transcription factor 1 (Homo sapiens) + Core-binding factor subunit beta (Homo sapiens) (Q01196 whole entry, looked up): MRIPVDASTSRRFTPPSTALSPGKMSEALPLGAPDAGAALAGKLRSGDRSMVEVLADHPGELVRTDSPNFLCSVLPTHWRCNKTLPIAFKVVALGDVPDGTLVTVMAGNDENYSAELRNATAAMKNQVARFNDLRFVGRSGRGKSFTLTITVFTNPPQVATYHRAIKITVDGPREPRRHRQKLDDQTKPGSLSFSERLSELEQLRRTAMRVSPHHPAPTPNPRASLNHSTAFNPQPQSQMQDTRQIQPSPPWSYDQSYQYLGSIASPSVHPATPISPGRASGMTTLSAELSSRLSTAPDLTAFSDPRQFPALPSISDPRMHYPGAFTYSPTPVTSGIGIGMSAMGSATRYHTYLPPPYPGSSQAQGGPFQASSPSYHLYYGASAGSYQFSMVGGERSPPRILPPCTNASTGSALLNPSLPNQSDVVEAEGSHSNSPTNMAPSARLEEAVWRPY
Sequence of Runt-related transcription factor 1 (Homo sapiens) + Core-binding factor subunit beta (Homo sapiens) (Q13951 whole entry, looked up): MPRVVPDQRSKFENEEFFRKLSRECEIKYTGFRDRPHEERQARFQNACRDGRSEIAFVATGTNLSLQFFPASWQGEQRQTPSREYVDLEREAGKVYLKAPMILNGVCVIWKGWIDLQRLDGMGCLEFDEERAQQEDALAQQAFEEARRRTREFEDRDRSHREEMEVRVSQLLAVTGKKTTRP

activity, negative = inhibition, inactive:
CCCCc1nn(-c2ccccc2C(F)(F)F)c(=O)n1Cc1ccc(-c2ccccc2S(=O)(=O)NC(=O)c2sccc2C)cc1 3.51%, O=c1[nH]nc(SCCS(=O)(=O)c2ccc(F)cc2)n1-c1ccccc1C(F)(F)F 6.84%, O=C(O)c1ccc(NS(=O)(=O)c2ccc3c(c2)C(=O)c2cc(S(=O)(=O)Nc4ccc(C(=O)O)cc4)ccc2-3)cc1 -4.76%, COc1ccc(N)c(OC)c1 7.36% [at 21.7 µM], COc1ccc(NC(=O)C2C3C=CC(C3)C2C(=O)NCc2ccccn2)c(OC)c1 (stereo not drawn) -0.254%, COc1cccc(OC)c1C(=O)NC(=S)Nc1ccc(N2CCOCC2)c(Cl)c1 -15.9%, Cn1c(=O)c2c(-c3cccc(Br)c3)c(C#N)c(N)nc2n(C)c1=O 7.33%, O=C(NCC1CC1)C1(C(F)(F)F)C/C(=C\CCO)CCCO1 (stereo not drawn) -8.25%, CCN(CC)/[N+]([O-])=N/Oc1cc(O/[N+]([O-])=N/N2CCCC2CO)c([N+](=O)[O-])cc1[N+](=O)[O-] (stereo not drawn) 10.8%, CC[C@H](C)[C@H](NC(=O)[C@H](CCCNC(=N)N)NC(=O)[C@H](CCCNC(=N)N)NC(=O)[C@H](CC(C)C)NC(=O)[C@H](Cc1ccccc1)NC(=O)CNC(=O)CNC(=O)[C@@H](N)Cc1ccc(O)cc1)C(=O)N[C@@H](CCCNC(=N)N)C(=O)N1CCC[C@H]1C(=O)N[C@@H](CCCCN)C(=O)N[C@@H](CC(C)C)C(=O)N[C@@H](CCCCN)C(=O)N[C@@H](Cc1c[nH]c2ccccc12)C(=O)N[C@@H](CC(=O)O)C(=O)N[C@@H](CC(N)=O)C(=O)N[C@@H](CCC(N)=O)C(=O)O 4.96%, COC(=O)c1ccccc1N=Nc1c(C)[nH][nH]c1=O -0.539%, O=C(NCc1ccccc1)C1=C[C@@H](C2CCCCC2)C[C@@H](OCc2ccc(CO)cc2)O1 0.0499%, COc1ccc(N(CC(=O)NC2CCCCC2)C(=O)CNC(=O)c2ccco2)c(OC)c1 7.33%, CSc1ccccc1N1CCN(CCCCCC(=O)NC2CCCc3ccccc32)CC1 (stereo not drawn) -9.84%, CC1=C2[C@@H](O)[C@H]([C@@H](C)C(=O)NCCC(C)C)CC[C@@]2(C)C=CC1=O 13.2%, Cc1cccn2c(CN(C)C3CCCc4ccccc43)c(C(=O)N3CCOCC3)nc12 (stereo not drawn) -1.32%, COc1ccc(-c2ccc(C3C4C=CCCC4(C)C(=O)N3Cc3ccccc3)c(F)c2)cc1OC (stereo not drawn) -5.3%, CCCOC(=O)c1c(NC(=O)c2cnn3c2NC(c2ccccc2)CC3C(F)(F)F)sc2c1CCCC2 (stereo not drawn) -2.79%, COc1ccc(OC)c(C2C3=C(N=c4s/c(=C\c5cccc(O)c5)c(=O)n42)c2ccccc2CC3)c1 (stereo not drawn) -16.4%, Cc1cc(-c2nnc(CCC(=O)NC(c3ccccc3)c3ccccc3)o2)no1 10.9%, CCCN1CCC(=O)N(C(CSc2ccc(OC)cc2)Cc2ccccc2)CC1 (stereo not drawn) 8.03%, Cc1noc(C)c1-c1ccc2ncnc(NC(C)c3ccco3)c2c1 (stereo not drawn) -22.2%, O=C(CNC1CCCCC1)NCC1(c2ccccc2)CCCC1 6.6%, Nc1nc(NC(=O)/C=C/c2ccc(F)cc2)nn1-c1ccccc1 -1.51%, CC(Nc1nc(N2CCOCC2)nc2ccccc12)c1ccccc1 (stereo not drawn) 19.1%, COc1ccc(C2=Nn3c(nnc3-c3ccccc3O)SC2)cc1 -4%, O=C(O)C1CC=CC2CCN(C3CCCCC3)C(=O)C21 (stereo not drawn) 18.6%, Cc1ccc(CN(Cc2cccnc2)C(=S)Nc2cc(Cl)ccc2C)cc1 10.9%, O=C(NCc1ccccn1)[C@]1(C(F)(F)F)C[C@H](CCc2ccccc2)CCCO1 -3.84%, Cc1ccc(SCC(CC(C)C)N2CCN(CCc3ccccc3)CCC2=O)cc1 (stereo not drawn) 13.6%, O=C(CC1NCCc2ccccc21)Nc1cccc(Cl)c1 (stereo not drawn) -6.51%, CCOC(=O)c1ccccc1N1C(=O)C2Sc3[nH]c(=O)sc3C(/C=C/c3ccccc3)C2C1=O (stereo not drawn) -3.6%, CCOC(=O)c1cc2c(=O)[nH]c(C(Cl)(Cl)Cl)nc2o1 7%, C[C@@H](O)[C@@H]1NC(=O)[C@H](CCCCN)NC(=O)[C@H](Cc2c[nH]c3ccccc23)NC(=O)[C@H](Cc2ccccc2)NC(=O)[C@H](Cc2ccccc2)NC(=O)[C@H](CC(N)=O)NC(=O)[C@H](CCCCN)NC(=O)[C@@H](NC(=O)[C@@H]2CCCN2)CSSC[C@@H](C(=O)N[C@@H](CCCCN)C(=O)O)NC(=O)[C@H](CO)NC(=O)[C@H](CO)NC(=O)[C@H](Cc2ccccc2)NC1=O (H-PCKNFFWKTFSSCK-OH; disulfide 2-13) 10.5%, O=C1C2C(c3ccccc3)CC=CC2C(c2ccoc2)N1Cc1ccccc1 (stereo not drawn) 14.2%, COCCCn1c(SCc2cccc(OC)c2)nc2cc(OC)c(OC)cc2c1=N -7.59%, C=C1/C(=C\C=C2\CCCC3(C)C2CCC3C(C)/C=C/C(O)C2CC2)CC(O)CC1O (stereo not drawn) 13.2%, CCOC(=O)C(C)Oc1cccc2c(=O)n(CC(=O)NCCc3ccc(OC)c(OC)c3)ccc12 (stereo not drawn) 2.24% [at 2.36 µM], COc1ccc(C(=O)C2CCCN(Cc3cccn3-c3ccccn3)C2)c(C)c1 (stereo not drawn) -4.12%, ONC(=Nc1ccc(Cl)cc1)c1ccccc1Cl 16.1%, COc1cc(CN2CCN(Cc3ccc(C)cc3)CC2)c([N+](=O)[O-])cc1OC -8.19%, C=C/C1=C/Cc2ccccc2[C@H](C[N+](=O)[O-])C(C(=O)OC)(C(=O)OC)C1 -6.91%, COC(=O)c1c(NC(=O)CN2C(=O)NC(CCc3ccccc3)C2=O)sc2c1CCCCC2 (stereo not drawn) -2.03%, CC(C)(C)NCCCOc1ccc(Cl)cc1C(C)(C)C -23.8%, CCCNC(=O)OC[C@H]1O[C@H](CCO/N=C/[C@@H](NS(=O)(=O)c2ccc(C)cc2)[C@H](C)/C=C/CC(=O)OC)C=C[C@@H]1Oc1ccc(OC)cc1 -0.295% [at 2.36 µM], C/C=C/c1ccc(OCCCCN2CCC(C)CC2)c(OC)c1 5.81%, Cc1cccc(N2CCC(NCc3c(C(=O)N4CCCCC4)nc4c(C)cccn34)CC2)c1 5.52%, CC1(C)CC(CNCCC(c2ccc(F)cc2)c2ccco2)CCO1 (stereo not drawn) 18%, Fc1ccc(Cl)cc1-c1nc(Nc2ccncc2)c2nccnc2n1 14.3%, CCOc1ccc2sc(NS(=O)(=O)c3ccc(N)cc3)nc2c1 5.42%, CCc1ccc(CN(C)C(=O)CCc2nnc(-c3ccc(-c4ccccc4)cc3)o2)nc1 0.367%, CCOC(=O)C1(CCOc2ccccc2)CCN(C(=O)c2cncs2)CC1 15.7%, COc1ccc(C(CC(=O)N2CCN(c3ccccc3)CC2)c2c(O)cc(OC)cc2OC)cc1 (stereo not drawn)
